TIM10 inh – TIM10 yeast growth inhibition; S. cerevisiae TIM10 strain growth, BacTiter-Glo luminescence, 24 h; inhibition, % at 10 µM; 330,000 compounds, 1.4% hits; AID 463195;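 active = inhibition of 40% or more at the single tested concentration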;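 note: wild-type TIM10 isogenic control strain grown at permissive 25 °C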
tim23-1 inh – inhibits growth of tim23-1 mutant yeast | inhibition, % at 20 µM | 330,000 compounds, 1.3% hits | S. cerevisiae tim23-1 growth, BacTiter-Glo luminescence, 24 h;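 active = growth inhibition of the mutant yeast at or above 50%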;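 note: temperature-sensitive mutant grown at 25 °C; plate controls were DMSO-treated mutant yeast for no effect and medium wells lacking yeast for full effect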
tim10-1 inh – tim10-1 yeast growth inhibition | S. cerevisiae tim10-1 ts strain growth, BacTiter-Glo, 24 h | inhibition, % at 20 µM | 330,000 compounds, 2.2% hits | AID 463190;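 active = inhibition of at least 40%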;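 note: mutant grown at 25 °C; 0% = DMSO wells with yeast and 100% = wells holding no yeast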
PfHsp90 yeast 2 – inhibits growth of yeast expressing Plasmodium falciparum Hsp90; S. cerevisiae expressing PfHsp90, BacTiter-Glo ATP, 48 h; yeast lacking PDR1 and PDR3 efflux regulators; 310,000 compounds, 0.32% hits; inhibition, % at 9.4 µM; AID 504621;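 active = every replicate shows inhibition above about 80%, whatever the replicate mean, limit read from the data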;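 note: 0% = DMSO neutral controls and 100% = 20 µM radicicol positive controls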
SKKanGAS inh – blocks kanamycin growth of S. pyogenes SKKanGAS strain; BacTiter-Glo, 6 h; inhibition, % at 7.5 µM; 300,000 compounds, 1.3% hits; AID 1662;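 active = mean replicate score, as percent of positive control median, at least 50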;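 note: strain carries kanamycin resistance gene driven by streptokinase promoter and grows in 40 µg/ml kanamycin; loss of luminescence reflects streptokinase promoter inhibition or plain growth inhibition; 0% = median of DMSO wells and 100% = positive control at its reference dose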
NLRP3 yeast inh – blocks the NALP3 inflammasome reconstituted in yeast; Yeast reconstituted NLRP3/ASC/caspase-1, beta-gal luminescence, 24 h; inhibition, % at 10 µM; 330,000 compounds, 0.39% hits;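 active = inhibition of 50% or more; inactive = inhibition below 50%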;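 note: plate controls were induced DMSO wells for no effect and uninduced yeast grown without galactose for full effect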
tim10-1 confirm – tim10-1 yeast growth inhibition, confirmed; inhibition, % at 20 µM; 7,400 compounds, 56% hits; S. cerevisiae tim10-1 ts strain growth, BacTiter-Glo, 24 h; AID 463213; shares compounds with tim10-1 inh;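 active = inhibition of yeast growth at or above a set limit in either of two repeat tests at 20 µM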;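 note: tim10-1 mutant grown at permissive 25 °C to find synthetic lethal compounds; 0% = DMSO yeast wells and 100% = medium wells without yeast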
TIM10 conf – TIM10 yeast growth inhibition, confirmed. shares compounds with TIM10 inh. inhibition, % at 10 µM. 4,600 compounds, 63% hits. S. cerevisiae tim10 strain growth, BacTiter-Glo luminescence, 24 h;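 active = inhibition of yeast growth at or above a set limit in either of two replicates at 10 µM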;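 note: this counterscreen used the strain with wild-type TIM10; 0% = yeast with DMSO and 100% = medium wells lacking yeast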
* hit, by the source's call; x = not tested or not shown. Rows were chosen to be rich in hits. Some 4.6% of all compounds tested hit in one or more screens of this group.

SMILES	TIM10 inh	tim23-1 inh	tim10-1 inh	PfHsp90 yeast 2	SKKanGAS inh	NLRP3 yeast inh	tim10-1 confirm	TIM10 conf
CCOc1cc(/C=C/C(=O)c2ccc(C)cc2)ccc1OCC(=O)N(C)C	45.2*	43.0	49.5*	-30.4	0.0	9.9	35.4*	-27.2
O=C(c1cc2cc(F)ccc2[nH]1)N1CCN(c2cccc(Cl)c2)CC1	15.1	11.9	10.2	-35.6	12.3	10.3	x	x
CCCN(C(=O)/C=C/c1ccc(S(=O)(=O)N(CC)CC)cc1)C1CCS(=O)(=O)C1 (stereo not drawn)	16.5	26.5	19.0	-20.5	x	14.6	x	x
Cc1ccccc1S(=O)(=O)c1c(C)cc(C)n(C(C)C)c1=O	51.7*	41.2	41.0*	-18.1	3.9	-14.8	34.5*	-30.4
CCOc1ccccc1C(=O)NC(C(=O)Nc1cccc(S(N)(=O)=O)c1)C(C)C (stereo not drawn)	7.1	-5.3	4.9	-2.7	3.6	7.1	x	x
Clc1ccc(CN2CCc3c([nH]c4ccccc34)C2)cc1Cl	41.0*	41.8	74.8*	-15.6	18.6	19.3	74.6*	57.8*
Cc1nc2sccn2c(=O)c1S(=O)(=O)N1CCN(c2ccc(F)cc2)CC1	7.1	30.8	9.5	2.1	-0.3	-4.1	x	x
O=C(CSc1nnc(-c2ccccc2F)o1)NC(=O)Cc1ccccc1	4.9	3.2	3.1	-5.5	x	-14.0	x	x
O=C(CSc1nc(O)cc(=O)[nH]1)N1c2ccccc2Sc2ccccc21	-0.5	16.0	-8.6	-86.8	12.4	3.8	x	x
Cc1ccsc1C(=O)N/N=C/C=C/c1ccccc1[N+](=O)[O-]	61.9*	48.6	48.1*	-11.0	3.6	24.1	48.0*	-18.8
Cc1ccc(-c2[nH]nc(N)c2N=Nc2ccccc2C)cc1	45.1*	19.8	56.3*	-5.7	74.5*	28.6	-0.4	45.8*
O=C(NC1CCN(Cc2ccccc2)CC1)c1cccc(S(=O)(=O)Nc2ccc(F)cc2)c1	-0.2	-20.8	-7.5	-13.3	x	2.9	x	x
CCOC(=O)c1sc(Nc2nc3c(F)cccc3s2)cc1C	-12.0	-14.6	-0.2	-8.2	-1.9	19.4	x	x
CCn1c(SCC(=O)NNC(=S)Nc2ccc(C)cc2)nnc1-c1ccc(Cl)cc1	5.7	3.2	21.7	-19.6	1.6	17.8	x	x
Cc1ccc(NCC(=O)N2CCN(S(=O)(=O)c3ccccc3)CC2)cc1F	-3.3	3.7	16.9	x	x	14.7	x	x
Cn1c(=O)cc(Nc2ccccc2)c2c(=O)n(-c3ccccc3)c(=O)n(-c3ccccc3)c21	6.8	9.5	-11.4	-10.3	-7.6	3.4	x	x
COc1cc(/C=C2\SC(c3ccc(C)cc3)=NC2=O)ccc1O	46.2*	49.5	52.5*	-8.2	14.8	18.0	31.2*	43.3*
CC(=O)Oc1ccccc1-n1c(C)nc(=O)c(-c2ccccc2)c1C	6.9	13.0	3.3	x	6.4	-3.4	x	x
COc1cc(C(=O)N=c2sccn2C)c([N+](=O)[O-])cc1OC	10.8	3.7	3.3	4.7	3.9	13.0	x	x
CCc1cc(C(=O)Cc2ccc(F)cc2)c(O)cc1O	22.9	35.9	25.4	16.7	-3.2	-11.9	x	x
Oc1cncc(Cc2ccccc2)c1	-5.4	15.4	15.2	10.6	7.9	26.3	x	x
COCCCn1c(SCC(=O)n2c(C)c(C)c3ccccc32)nnc1-c1ccoc1C	40.4*	33.9	44.3*	13.1	-2.0	17.1	32.9*	-6.0
Cc1nn(-c2ccccc2)c2c1C1(C(=O)N(C)c3ccccc31)C(C#N)=C(N)O2 (stereo not drawn)	41.4*	39.1	66.8*	x	-2.2	-7.0	54.3*	30.0
CNC(=S)N/N=C/c1ccc(-c2ccc(Cl)c([N+](=O)[O-])c2)o1	3.2	-8.4	7.2	3.7	-8.7	21.6	x	x
O=[N+]([O-])c1nn(-c2ccc3c(c2)OCCO3)n(O)c1=NC1CCCCC1	49.4*	46.3	56.2*	x	2.4	16.1	45.5*	42.6*
SMILES	TIM10 inh	tim23-1 inh	tim10-1 inh	PfHsp90 yeast 2	SKKanGAS inh	NLRP3 yeast inh	tim10-1 confirm	TIM10 conf
CC(=O)Oc1ccc(N2C(=O)C3C(C2=O)C2(C)C=CC3(C)O2)cc1 (stereo not drawn)	83.2*	2.2	55.5*	x	x	-11.6	92.7*	87.4*
CC1CCN(S(=O)(=O)c2cc(C(=O)Nc3ccccn3)ccc2Br)CC1	27.0	37.8	35.9	x	3.1	4.7	x	x
CCN(CC(=O)Nc1cc(C)nn1-c1nc(C)cc(C)n1)Cc1ccccc1	43.6*	29.4	43.7*	-15.5	32.4	9.1	19.0	-26.6
Cc1cccc(N=Nc2c(N)n[nH]c2-c2ccc(Cl)cc2)c1	56.0*	7.8	51.6*	-54.5	12.9	20.9	26.2	12.8
Cc1c(NC(=O)c2cccs2)cccc1NC(=O)c1cccs1	-12.5	-0.2	-23.4	5.1	2.4	23.0	x	x
COc1ccc(C(=O)Sc2nncc3ccccc23)cc1	41.6*	47.8	44.9*	-49.6	-6.2	-25.2	17.6	41.4*
Cc1cccc(CN2CCc3c([nH]c4ccccc34)C2)c1	29.4	22.2	32.9	-5.3	3.2	-3.8	x	x
CCc1cccc(CC)c1NC(=S)NCCc1c(C)[nH]c2ccc(C)cc12	46.4*	46.4	45.3*	-10.3	10.1	12.5	42.5*	45.6*
Clc1ccc(CNc2nc(CN3CCOCC3)nc3scc(-c4ccccc4)c23)cc1	51.1*	45.2	47.5*	4.5	-14.0	14.3	46.0*	-11.8
Cc1ccc(NC(=O)CC2SC(=O)N(c3ccccc3)C2=O)cc1 (stereo not drawn)	41.1*	46.1	49.0*	6.9	-1.8	1.2	41.5*	-8.9
CCc1ccc(OCC(=O)N/N=C(\C)c2ccc3c(c2)OCCO3)cc1	13.4	44.2	23.5	28.2	-3.4	37.7	x	x
COc1cccc(-c2cc(C(=O)N3CCN(Cc4ccccc4)CC3)no2)c1	42.4*	29.8	43.6*	8.9	-4.3	15.2	30.4*	45.7*
CC(C)n1c(CSCc2ccc(Cl)cc2Cl)n[nH]c1=S	41.1*	40.2	49.1*	-1.9	6.0	17.8	23.6	49.4*
CC(C)c1ccc(CNC(=O)C(=O)NCC2CCCO2)cc1 (stereo not drawn)	0.5	2.6	-7.8	24.4	13.4	23.6	x	x
CCOC(=O)C(=O)N1CCC(C(=O)OC)CC1	-5.1	7.4	10.5	12.1	8.1	-10.7	x	x
COC(=O)/C=C1\OC(c2ccccc2)=CC1=O	40.4*	39.5	41.6*	x	-3.7	-9.1	28.7	32.0*
COc1ccccc1C(=O)NC(=O)COC(=O)CCOc1cc(C)ccc1C	10.8	21.6	22.3	2.3	-4.9	20.9	x	x
Cc1ccc([N+](=O)[O-])cc1NC(=S)NC(=O)C(C)(C)C	15.3	26.1	15.7	-4.6	2.5	28.4	x	x
